Reference: PubChem BioAssay (EPA / NIEHS)
Records with an inconclusive call do not appear. Calls of active or inactive are those of the source. The calls were made as follows: active = hit-call score of the fitted dose curve at least 0.9, where 1 is the maximum; inconclusive = response in the unintended direction; inactive = score below 0.9.

Columns and labels:
[1] = target: rat Serotonin, 5-Hydroxytryptamine Receptor 1 (5HT1), Non-Selective Binding, Htr1a (gene 24473) (UniProt P19327); test: NVS_GPCR_r5HT1_NonSelective: NovaScreen (NVS) G Protein-Coupled Receptor Assay for rat Serotonin, 5-Hydroxytryptamine Receptor 1 (5HT1), Non-Selective Binding (AID 2283286)
Sequence of rat Serotonin, 5-Hydroxytryptamine Receptor 1 (5HT1), Non-Selective Binding, Htr1a (gene 24473) (P19327 whole entry, looked up): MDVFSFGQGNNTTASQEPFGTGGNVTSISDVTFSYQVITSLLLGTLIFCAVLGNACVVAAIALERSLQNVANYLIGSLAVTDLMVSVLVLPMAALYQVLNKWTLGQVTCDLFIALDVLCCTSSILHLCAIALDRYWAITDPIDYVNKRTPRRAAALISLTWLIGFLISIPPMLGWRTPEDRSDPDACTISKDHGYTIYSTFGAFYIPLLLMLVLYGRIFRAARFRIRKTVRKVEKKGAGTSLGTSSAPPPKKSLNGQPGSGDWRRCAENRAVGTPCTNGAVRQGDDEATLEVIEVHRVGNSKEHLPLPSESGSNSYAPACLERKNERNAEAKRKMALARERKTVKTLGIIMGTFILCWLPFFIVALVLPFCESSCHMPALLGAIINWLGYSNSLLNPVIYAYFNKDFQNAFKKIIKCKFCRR
Summary of the method: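 Binding of a radioligand to rat cortex membranes is read by filtration and scintillation counting after 1 h. Compounds were screened at 25 uM in duplicate. Actives were then titrated to a top of 50 uM. DMSO is the baseline.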

[2] = test system: 5-hydroxytryptamine receptor 2C (pig); test: NVS_GPCR_p5HT2C: NovaScreen (NVS) G Protein-Coupled Receptor Assay for pig Serotonin, 5-Hydroxytryptamine Receptor 2C (5HT2C) (AID 2283288)
Summary of the method: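 Radioligand displacement on membranes from pig choroid plexus, detected by filter scintillation counting after 1 h. Tested first at a single 25 uM in duplicate, then in concentration-response for actives; DMSO served as baseline.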

[3] = test system: guinea pig Atrionatriuretic Peptide Receptor A (ANPA), gene 100135578; test: NVS_GPCR_gANPA: NovaScreen (NVS) G Protein-Coupled Receptor Assay for guinea pig Atrionatriuretic Peptide Receptor A (ANPA) (AID 2283291)
Protocol: NVS_GPCR_gANPA is a biochemical, single-readout assay that uses extracted gene-proteins from Guinea pig cerebellar membranes in a tissue-based cell-free assay. Measurements were taken 1 hour after chemical dosing in a 96-well plate.NVS_GPCR_gANPA is one of one assay component(s) measured or calculated from the NVS_GPCR_gANPA assay. It is designed to make measurements of radioligand binding, a form of binding reporter, as detected with scintillation counting signals by Filter-based radiodetection technology.Data from the assay component NVS_GPCR_gANPA was analyzed into 1 assay endpoint. This assay endpoint, NVS_GPCR_gANPA, was analyzed in the positive analysis fitting direction relative to DMSO as the negative control and baseline of activity. Using a type of binding reporter, loss-of-signal activity can be used to understand changes in the binding as they relate to the gene Nppa. Furthermore, this assay endpoint can be referred to as a primary readout, because the performed assay has only produced 1 assay endpoint. To generalize the intended target to other relatable targets, this assay endpoint is annotated to the lyase intended target family, where the subfamily is guanylyl cyclase.
Binding assays used specific radioligands (tritiated, iodinated) with non-radioactive competitive displacement ligands in agonist or antagonist protocols (as indicated) and various reference compounds and inhibitors to titrate specific binding to receptors and transporters. Most enzyme assays (CYPs, kinases, phosphatases, proteases, HDACs) used recombinant protein and specific substrates (fluorescence mostly, some colorimetric and radioactive) and inhibitors, followed by a biochemical separation of substrate and product. All assays for the biochemical HTS were initially run in duplicate at a single concentration (10 uM for CYP450 assays and 25 uM for all others). […]

[4] = test system: rabbit Platelet Activating Factor Receptor (PAF), gene 100354046; test: NVS_GPCR_rabPAF: NovaScreen (NVS) G Protein-Coupled Receptor Assay for rabbit Platelet Activating Factor Receptor (PAF) (AID 2283287)
Protocol: (§1) NVS_GPCR_rabPAF is a biochemical, single-readout assay that uses extracted gene-proteins from Rabbit platelets in a tissue-based cell-free assay. Measurements were taken 1 hour after chemical dosing in a 48-well plate.NVS_GPCR_rabPAF is one of one assay component(s) measured or calculated from the NVS_GPCR_rabPAF assay. It is designed to make measurements of radioligand binding, a form of binding reporter, as detected with scintillation counting signals by Filter-based radiodetection technology.Data from the assay component NVS_GPCR_rabPAF was analyzed into 1 assay endpoint. This assay endpoint, NVS_GPCR_rabPAF, was analyzed in the positive analysis fitting direction relative to DMSO as the negative control and baseline of activity. Using a type of binding reporter, loss-of-signal activity can be used to understand changes in the binding as they relate to the gene PTAFR. Furthermore, this assay endpoint can be referred to as a primary readout, because the performed assay has only produced 1 assay endpoint. To generalize the intended target to other relatable targets, this assay endpoint is annotated to the gpcr intended target family, where the subfamily is rhodopsin-like receptor. […]

[5] = target: human Opioid Receptor Mu (Opiate Mu), OPRM1 (gene 4988) (UniProt P35372); test: NVS_GPCR_hOpiate_mu: NovaScreen (NVS) G Protein-Coupled Receptor Assay for human Opioid Receptor Mu (Opiate Mu) (AID 2283290);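 also: hits lower bound tracer signal versus DMSO meaning displacement of the ligand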
Sequence of human Opioid Receptor Mu (Opiate Mu), OPRM1 (gene 4988) (P35372 whole entry, looked up): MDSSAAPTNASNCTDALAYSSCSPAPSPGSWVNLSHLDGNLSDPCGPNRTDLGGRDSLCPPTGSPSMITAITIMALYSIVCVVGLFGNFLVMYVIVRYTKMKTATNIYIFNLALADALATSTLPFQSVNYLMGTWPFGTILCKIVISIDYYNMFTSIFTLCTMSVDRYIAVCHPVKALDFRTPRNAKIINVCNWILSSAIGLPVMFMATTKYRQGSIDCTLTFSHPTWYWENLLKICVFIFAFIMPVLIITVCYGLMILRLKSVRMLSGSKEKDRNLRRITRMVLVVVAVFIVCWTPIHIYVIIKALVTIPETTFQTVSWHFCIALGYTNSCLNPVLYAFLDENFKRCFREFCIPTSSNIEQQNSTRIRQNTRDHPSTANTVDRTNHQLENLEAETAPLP
Summary of the method: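 CHO-derived receptor protein, cell-free; radioligand displacement, filtration + scintillation counting, read at 2.5 h. DMSO = negative control/baseline. Primary: 25 uM single conc, duplicate; secondary: concentration series.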

[6] = target: guinea pig Serotonin, 5-Hydroxytryptamine Receptor 4 (5HT4), HTR4 (gene 100135548) (UniProt O70528); test: NVS_GPCR_g5HT4: NovaScreen (NVS) G Protein-Coupled Receptor Assay for guinea pig Serotonin, 5-Hydroxytryptamine Receptor 4 (5HT4) (AID 2283294)
Sequence of guinea pig Serotonin, 5-Hydroxytryptamine Receptor 4 (5HT4), HTR4 (gene 100135548) (O70528 whole entry, looked up): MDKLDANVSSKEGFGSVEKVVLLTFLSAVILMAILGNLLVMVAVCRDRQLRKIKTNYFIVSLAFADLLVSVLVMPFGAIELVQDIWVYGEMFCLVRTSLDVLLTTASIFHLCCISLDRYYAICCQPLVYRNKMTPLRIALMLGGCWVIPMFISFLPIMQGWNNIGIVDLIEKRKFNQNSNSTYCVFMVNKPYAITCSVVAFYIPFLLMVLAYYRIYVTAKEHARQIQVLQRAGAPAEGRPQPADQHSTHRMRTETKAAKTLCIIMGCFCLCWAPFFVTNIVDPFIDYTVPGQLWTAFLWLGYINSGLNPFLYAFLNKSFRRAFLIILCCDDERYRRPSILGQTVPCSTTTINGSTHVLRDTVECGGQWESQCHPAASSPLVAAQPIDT
Summary of the method: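 Compounds first screened in duplicate at 25 uM, actives followed up in concentration series. Binding measured as displacement of specific radioligand from guinea pig striatal membranes, 1 h, filter-based scintillation read-out versus DMSO baseline.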

[7] = target: mouse Cholecystokinin, CCK2 Receptor (CCKB), Cckbr (gene 12426) (UniProt P56481); test: NVS_GPCR_mCKKBCentral: NovaScreen (NVS) G Protein-Coupled Receptor Assay for mouse Cholecystokinin, CCK2 Receptor (CCKB) (AID 2283293)
Sequence of mouse Cholecystokinin, CCK2 Receptor (CCKB), Cckbr (gene 12426) (P56481 whole entry, looked up): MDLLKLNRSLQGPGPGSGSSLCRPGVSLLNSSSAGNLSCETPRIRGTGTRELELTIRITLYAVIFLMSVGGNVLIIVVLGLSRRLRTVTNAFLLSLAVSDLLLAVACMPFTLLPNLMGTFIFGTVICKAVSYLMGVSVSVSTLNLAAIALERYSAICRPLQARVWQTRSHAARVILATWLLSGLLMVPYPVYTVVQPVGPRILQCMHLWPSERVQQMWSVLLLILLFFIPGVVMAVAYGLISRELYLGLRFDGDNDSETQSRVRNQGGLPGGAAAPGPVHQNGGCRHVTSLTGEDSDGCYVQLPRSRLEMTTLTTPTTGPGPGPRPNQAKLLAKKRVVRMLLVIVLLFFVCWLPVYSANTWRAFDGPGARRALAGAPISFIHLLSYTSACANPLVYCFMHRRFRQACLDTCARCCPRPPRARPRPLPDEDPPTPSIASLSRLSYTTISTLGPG
Protocol: as §1, with “NVS_GPCR_mCKKBCentral” for “NVS_GPCR_rabPAF”, “Mouse forebrain membranes” for “Rabbit platelets”, “2 hours” for “1 hour”, “96-well plate.NVS_GPCR_mCKKBCentral” for “48-well plate.NVS_GPCR_rabPAF”, “NVS_GPCR_mCKKBCentral,” for “NVS_GPCR_rabPAF,”, “Cckbr.” for “PTAFR.”

[8] = test system: rat Adrenergic, Alpha 1B Receptor (Adra1B), gene 24173; test: NVS_GPCR_rAdra1B: NovaScreen (NVS) G Protein-Coupled Receptor Assay for rat Adrenergic, Alpha 1B Receptor (Adra1B) (AID 2283297)
Summary of the method: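 Filter-binding radioligand competition on membranes from rat liver, read after 1 h by scintillation counting. Single-concentration duplicate screen at 25 uM, followed by concentration-response on actives, normalised to DMSO.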

[9] = target: rat Adrenergic, Alpha 1, Non-selective Receptor (Adra1), Adra1a (gene 29412) (UniProt P43140); test: NVS_GPCR_rAdra1_NonSelective: NovaScreen (NVS) G Protein-Coupled Receptor Assay for rat Adrenergic, Alpha 1, Non-selective Receptor (Adra1) (AID 2283289)
Sequence of rat Adrenergic, Alpha 1, Non-selective Receptor (Adra1), Adra1a (gene 29412) (P43140 whole entry, looked up): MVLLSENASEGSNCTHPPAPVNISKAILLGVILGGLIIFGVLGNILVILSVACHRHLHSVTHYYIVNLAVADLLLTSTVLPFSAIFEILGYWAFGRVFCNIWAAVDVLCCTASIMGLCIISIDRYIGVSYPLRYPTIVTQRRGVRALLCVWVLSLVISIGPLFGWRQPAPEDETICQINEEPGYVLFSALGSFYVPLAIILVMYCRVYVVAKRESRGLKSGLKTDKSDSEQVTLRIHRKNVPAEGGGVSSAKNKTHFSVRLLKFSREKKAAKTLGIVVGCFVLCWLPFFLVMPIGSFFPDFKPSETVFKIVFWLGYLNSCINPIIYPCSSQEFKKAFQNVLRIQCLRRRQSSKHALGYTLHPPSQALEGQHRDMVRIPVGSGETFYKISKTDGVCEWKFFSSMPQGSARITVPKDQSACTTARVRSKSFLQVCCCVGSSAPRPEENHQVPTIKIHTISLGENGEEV
Summary of the method: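 Chemicals first screened in duplicate at 25 uM, then actives tested in concentration series up to 50 uM. Binding measured as displacement of radioligand from rat forebrain membrane receptors, 1 h, filtration with scintillation readout; DMSO baseline.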

[10] = target: guinea pig Bradykinin Receptor B2 (BK2), BDKRB2 (gene 100135486) (UniProt O70526); test: NVS_GPCR_gBK2: NovaScreen (NVS) G Protein-Coupled Receptor Assay for guinea pig Bradykinin Receptor B2 (BK2) (AID 2283292)
Sequence of guinea pig Bradykinin Receptor B2 (BK2), BDKRB2 (gene 100135486) (O70526 whole entry, looked up): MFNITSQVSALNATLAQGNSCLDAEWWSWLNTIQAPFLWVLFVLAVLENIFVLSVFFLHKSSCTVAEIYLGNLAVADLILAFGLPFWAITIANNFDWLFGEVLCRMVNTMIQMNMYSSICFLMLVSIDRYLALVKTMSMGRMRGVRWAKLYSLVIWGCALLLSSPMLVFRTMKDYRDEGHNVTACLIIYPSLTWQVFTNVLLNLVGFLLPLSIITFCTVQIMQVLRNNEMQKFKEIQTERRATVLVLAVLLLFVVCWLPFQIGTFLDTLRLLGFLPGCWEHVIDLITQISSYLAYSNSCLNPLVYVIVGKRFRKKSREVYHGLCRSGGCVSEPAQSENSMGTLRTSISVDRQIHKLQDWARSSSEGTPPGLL
Summary of the method: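 Guinea pig ileum membrane preparation incubated 1 h with radioligand and test chemical; bound counts measured after filtration. Primary duplicate screening at 25 uM, then singleton concentration series with a 50 uM top dose; DMSO as baseline.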

With `CCC(C)(CC)c1cc(NC(=O)c2c(OC)cccc2OC)on1` the outcome [1] was “inactive”.
In the case of `Cc1cc(O)ccc1Cl`, the AC50 [2] is reported as 9.65 µM (active).
In the case of `O=S(=O)(O)C(F)(F)C(F)(F)C(F)(F)C(F)(F)C(F)(F)C(F)(F)F`, the outcome [3] is reported as “inactive”.
With `CCCCCCCCCC[N+](C)(C)CCCCCCCCCC` the AC50 [4] was 7.2 µM (active), the AC50 [2] was 21.1 µM (active) and the AC50 [5] was 4.3 µM (active). The AC50 [6] was 21.9 µM (active).
`CC(C)(c1ccccc1)c1ccc(O)cc1` was tested, and the AC50 [2] was 17.9 µM (active), the AC50 [5] was 11.8 µM (active) and the AC50 [7] was 18.5 µM (active). For the same compound, the AC50 [6] was 23.7 µM (active).
In the case of `Oc1ccc(Cl)cc1Cl`, the outcome [2] is reported as “inactive”.
`CC1=C2C[C@H]3[C@@H](CC=C4C[C@@H](O)CC[C@@]43C)[C@@H]2CC[C@]12O[C@@H]1C[C@H](C)CN[C@H]1[C@H]2C` was tested, and the outcome [6] was “inactive” and the outcome [8] was “inactive”.
In the case of `CCC(C)(c1ccc(O)cc1)c1ccc(O)cc1`, the AC50 [2] is reported as 16.9 µM (active), the AC50 [5] is reported as 9.36 µM (active) and the AC50 [6] is reported as 16.5 µM (active).
For `Cc1ccccc1[N+](=O)[O-]`, the outcome [1] was “inactive”.
With `Clc1ccc(C(c2ccccc2Cl)C(Cl)(Cl)Cl)cc1` (stereo not drawn) the outcome [5] was “inactive”.
`CC(C)(O)C(=O)Nc1ccc([N+](=O)[O-])c(C(F)(F)F)c1` was tested, and the AC50 [2] was 19.2 µM (active).
In the case of `NS(=O)(=O)C(F)(F)C(F)(F)C(F)(F)C(F)(F)C(F)(F)C(F)(F)C(F)(F)C(F)(F)F`, the outcome [5] is reported as “inactive” and the outcome [3] is reported as “inactive”.
`CCOC(=O)C(O)(c1ccc(Cl)cc1)c1ccc(Cl)cc1` was tested, and the AC50 [4] was 7.46 µM (active).
With `Oc1ccc(C(c2ccc(O)cc2)(C(F)(F)F)C(F)(F)F)cc1` the AC50 [2] was 1.39 µM (active), the AC50 [9] was 38.1 µM (active) and the AC50 [5] was 4.93 µM (active). The AC50 [6] was 11.7 µM (active) and the AC50 [8] was 41.2 µM (active).
For `CCOP(=S)(OCC)SCSC(C)(C)C`, the outcome [2] was “inactive”.
In the case of `O=C(N[C@H]1CN2CCC1CC2)c1cc2ccoc2cn1`, the AC50 [6] is reported as 16.4 µM (active) and the AC50 [8] is reported as 11 µM (active).
`Nc1ccc(-c2ccc(N)cc2)cc1` was tested, and the outcome [8] was “inactive”.
In the case of `C[C@]12CCC(=O)C=C1CC[C@@H]1[C@@H]2CC[C@@]2(C)[C@H]1CC[C@]2(C)O`, the outcome [5] is reported as “inactive”.
In the case of `ClC1=C(Cl)[C@]2(Cl)[C@@H]3[C@H]4C[C@H]([C@@H]5O[C@H]45)[C@@H]3[C@@]1(Cl)C2(Cl)Cl`, the outcome [3] is reported as “inactive”.
With `COc1ccc(O)c(C(C)(C)C)c1` the AC50 [2] was 13.2 µM (active), the outcome [9] was “inactive” and the outcome [7] was “inactive”. For the same compound, the AC50 [6] was 18.8 µM (active).
With `O=C(O)C(F)(F)C(F)(F)C(F)(F)C(F)(F)C(F)(F)C(F)(F)C(F)(F)C(F)(F)C(F)(F)F` the AC50 [5] was 25 µM (active).
With `Cc1ccc(O)c(C)c1` the outcome [2] was “inactive” and the outcome [10] was “inactive”.
With `CC(C)C(=O)OCC(C)(C)C(OC(=O)C(C)C)C(C)C` (stereo not drawn) the outcome [10] was “inactive”.
`Cc1cc2c3c(c1)C(c1ccccc1)=N[C@@H](NC(=O)c1ccncc1)C(=O)N3CC2` was tested, and the AC50 [1] was 6.17 µM (active).
